Hit rate of the full screen: of about 5,500 compounds, about 2,000 (36%) were called active. About 18% were inconclusive and are not listed. Rule as the data show it: active = normalized growth mostly below about 0.91 (no sharp cut-off); inconclusive = no clear call, values can overlap the other calls; inactive = mostly above about 0.92. The list shows a part of the results.
Assay: chemical genetic growth profiling, strain panel (AID 1159580);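 also: tested at 20 µM; growth read once vehicle control cultures reached saturation at 30 °C; 1 = growth at the plate median or of vehicle wells; lower values mean less growth of the strain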
Details: growth OD

Measured: normalized growth

CC(=O)O[C@H]1C[C@@]2(C)[C@@H](C[C@@H](O)C3[C@]2(C)CC[C@H]2[C@H](C)[C@H](O)CC[C@]32C)/C1=C(/CCC=C(C)C)C(=O)O (some centres undefined)
inactive: S. cerevisiae deletion strains, locus YJL187C, strain SWE1 (second series), hits give low values 1.01 | S. cerevisiae deletion strains, locus YJL187C, strain SWE1, hits give low values 1.04 | S. cerevisiae deletion strains, locus YJR043C, strain POL32, hits give low values 1 | S. cerevisiae deletion strains, locus YJR066W, strain TOR1, hits give low values 0.983 | S. cerevisiae deletion strains, locus YKL009W, strain mrt4, hits give low values 0.99 | S. cerevisiae deletion strains, locus YKL068W, hits give low values 1.01 | S. cerevisiae deletion strains, locus YKL085W, strain MDH1 (second series), hits give low values 0.997 | S. cerevisiae deletion strains, locus YKL085W, strain MDH1, hits give low values 0.997 | S. cerevisiae deletion strains, locus YKL160W, strain elf1, hits give low values 1.07 | S. cerevisiae deletion strains, locus YKL190W, strain CNB1, hits give low values 1.01 | S. cerevisiae deletion strains, locus YKR001C, strain vps1, hits give low values 1.03 | S. cerevisiae deletion strains, locus YKR026C, strain gcn3, hits give low values 1.01 | S. cerevisiae deletion strains, locus YKR091W, strain srl3, hits give low values 1.03 | S. cerevisiae deletion strains, locus YLL001W, strain dnm1, hits give low values 1.04 | S. cerevisiae deletion strains, locus YLL026W, hits give low values 1.02 | S. cerevisiae deletion strains, locus YLL041C, strain sdh2, hits give low values 1.02 | S. cerevisiae deletion strains, locus YLR027C, strain aat2, hits give low values 1.01 | S. cerevisiae deletion strains, locus YLR039C, strain RIC1, hits give low values 0.996 | S. cerevisiae deletion strains, locus YLR058C, strain SHM2, hits give low values 1.04 | S. cerevisiae deletion strains, locus YLR102C, strain apc9, hits give low values 1.02 | S. cerevisiae deletion strains, locus YLR113W, strain HOG1, hits give low values 0.957 | S. cerevisiae deletion strains, locus YLR221C, strain rsa3, hits give low values 1.06 | S. cerevisiae deletion strains, locus YLR258W, strain gsy2, hits give low values 1.03 | S. cerevisiae deletion strains, locus YLR262C, strain YPT6 (second series), hits give low values 0.991 | S. cerevisiae deletion strains, locus YLR262C, strain YPT6, hits give low values 0.997 | S. cerevisiae deletion strains, locus YLR268W, strain sec22, hits give low values 1.01 | S. cerevisiae deletion strains, locus YLR320W, strain mms22, hits give low values 1.06 | S. cerevisiae deletion strains, locus YLR330W, strain CHS5, hits give low values 1.01 | S. cerevisiae deletion strains, locus YLR342W, strain FKS1 (second series), hits give low values 1.03 | S. cerevisiae deletion strains, locus YLR342W, strain FKS1, hits give low values 1.04 | S. cerevisiae deletion strains, locus YLR357W, strain rsc2, hits give low values 1.1 | S. cerevisiae deletion strains, locus YLR370C, strain arc18, hits give low values 1.03 | S. cerevisiae deletion strains, locus YLR371W, strain rom2, hits give low values 1.01 | S. cerevisiae deletion strains, locus YLR384C, strain iki3, hits give low values 1.04 | S. cerevisiae deletion strains, locus YLR418C, strain cdc73, hits give low values 1.05 | S. cerevisiae deletion strains, locus YML016C, strain PPZ1, hits give low values 1 | S. cerevisiae deletion strains, locus YML032C, strain rad52, hits give low values 1.02 | S. cerevisiae deletion strains, locus YML120C, strain ndi1, hits give low values 1.05 | S. cerevisiae deletion strains, locus YML124C, strain tub3, hits give low values 1.03 | S. cerevisiae deletion strains, locus YMR058W, strain fet3, hits give low values 1.03 | S. cerevisiae deletion strains, locus YMR078C, strain ctf18, hits give low values 1.02 | S. cerevisiae deletion strains, locus YMR125W, strain sto1, hits give low values 1.04 | S. cerevisiae deletion strains, locus YMR129W, hits give low values 1.02 | S. cerevisiae deletion strains, locus YMR205C, strain PFK2, hits give low values 1.04 | S. cerevisiae deletion strains, locus YMR223W, strain ubp8, hits give low values 1.05 | S. cerevisiae deletion strains, locus YMR231W, strain pep5, hits give low values 1.02 | S. cerevisiae deletion strains, locus YMR307W, strain GAS1, hits give low values 0.995 | S. cerevisiae deletion strains, locus YNL067W, strain RPL9B, hits give low values 1.01 | S. cerevisiae deletion strains, locus YNL071W, strain lat1, hits give low values 1.03 | S. cerevisiae deletion strains, locus YNL153C, strain GIM3, hits give low values 1.02 | S. cerevisiae deletion strains, locus YNL183C, strain NPR1, hits give low values 0.936 | S. cerevisiae deletion strains, locus YNL209W, strain ssb2, hits give low values 1.03 | S. cerevisiae deletion strains, locus YNL233W, strain BNI4, hits give low values 1.01 | S. cerevisiae deletion strains, locus YNL248C, strain rpa49, hits give low values 1.05 | S. cerevisiae deletion strains, locus YNL250W, strain rad50, hits give low values 1.03 | S. cerevisiae deletion strains, locus YNL271C, strain bni1, hits give low values 1.02 | S. cerevisiae deletion strains, locus YNL298W, strain CLA4, hits give low values 1.02 | S. cerevisiae deletion strains, locus YNL307C, strain MCK1, hits give low values 1.03 | S. cerevisiae deletion strains, locus YNL322C, strain KRE1 (second series), hits give low values 1.05 | S. cerevisiae deletion strains, locus YNR049C, strain mso1, hits give low values 1.05 | S. cerevisiae deletion strains, locus YNR052C, strain pop2, hits give low values 1.03 | S. cerevisiae deletion strains, locus YOL012C, strain htz1 1.07 | S. cerevisiae deletion strains, locus YOL147C, strain pex11, hits give low values 1.04 | S. cerevisiae deletion strains, locus YOR001W, strain rrp6, hits give low values 1.01 | S. cerevisiae deletion strains, locus YOR061W, strain CKA2, hits give low values 0.999 | S. cerevisiae deletion strains, locus YOR069W, strain VPS5, hits give low values 1.02 | S. cerevisiae deletion strains, locus YOR070C, strain gyp1, hits give low values 1.03 | S. cerevisiae deletion strains, locus YOR080W, strain dia2, hits give low values 1.04 | S. cerevisiae deletion strains, locus YOR083W, strain WHI5, hits give low values 1.06 | S. cerevisiae deletion strains, locus YOR106W, strain vam3, hits give low values 1.04 | S. cerevisiae deletion strains, locus YOR136W, strain idh2, hits give low values 1.02 | S. cerevisiae deletion strains, locus YOR144C, strain elg1, hits give low values 1.02 | S. cerevisiae deletion strains, locus YOR184W, strain ser1, hits give low values 1.02 | S. cerevisiae deletion strains, locus YOR231W, strain MKK1, hits give low values 0.956 | S. cerevisiae deletion strains, locus YOR265W, strain rbl2, hits give low values 1.02 | S. cerevisiae deletion strains, locus YOR270C, strain vph1, hits give low values 1 | S. cerevisiae deletion strains, locus YOR290C, strain snf2, hits give low values 0.974 | S. cerevisiae deletion strains, locus YOR316C, strain cot1, hits give low values 1.02 | S. cerevisiae deletion strains, locus YPL051W, strain arl3, hits give low values 1.04 | S. cerevisiae deletion strains, locus YPL078C, strain atp4, hits give low values 1.02 | S. cerevisiae deletion strains, locus YPL106C, strain sse1, hits give low values 1.07 | S. cerevisiae deletion strains, locus YPL240C, strain hsp82, hits give low values 1.03 | S. cerevisiae deletion strains, locus YPL256C, strain CLN2, hits give low values 0.986 | S. cerevisiae deletion strains, locus YPR119W, strain clb2, hits give low values 1.02 | S. cerevisiae deletion strains, locus YPR141C, strain kar3, hits give low values 1.03 | S. cerevisiae deletion strains, locus YPR163C, strain tif3, hits give low values 1.04 | S. cerevisiae deletion strains, locus YPR167C, strain met16, hits give low values 1.03 | S. cerevisiae deletion strains, strain wtn01, hits give low values 1.02 | S. cerevisiae strains, strain wild type, hits give low values 1.01

Reference: PubChem BioAssay AID1159580 (chemical genetic matrix, 2015)
